aSyn yeast inh: qHTS of alpha-syn Inhibitors; Yeast expressing alpha-synuclein, growth rescue, BacTiter-Glo, 24 h; Potency, µM (top dose mostly 46.1 µM), actives largely listed as activators; 370,000 tested, 0.14% active; AID 652106, 2013; further: nearly all actives have a fitted effect of over 65% in size
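Screening used galactose-induced yeast with toxic alpha-synuclein levels, exposed to compound for 24 hr at 30 deg C. Cell growth, read with BacTiter-Glo luminescence, gave the measured signal.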
AT treatment: qHTS Assay for Identifying a Potential Treatment of Ataxia-Telangiectasia; F2112 A-T fibroblasts, KAP-1 phosphorylation AlphaLISA; neocarzinostatin DNA damage 30 min before lysis; 320,000 tested, 0.19% active; AID 485349, 2010; Potency, µM (doses to about 57.5 µM), usual class: activators; further: nearly all actives have a fitted effect of over 45% in size
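ATM-like activity read as KAP-1 phosphorylation via AlphaLISA donor/acceptor antibody pairs after lysis and 6 hr at 25C. Cells were ATM-null patient fibroblasts (F2112, hTERT), dosed 60 min, then exposed to the DSB inducer NCS for 30 min.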
FUS yeast rescue: qHTS for Suppressors of FUS Proteinopathy: Primary screen using FUS-linked yeast assay | S. cerevisiae FUS-expressing, growth rescue, OD600, 24 h | Potency, µM (highest dose often 76.6 µM), usual class: activators | 390,000 tested, 0.24% active | AID 1347120, 2019; further: nearly all actives have a fitted effect of over 55% in size
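S. cerevisiae expressing FUS from galactose induction served as the toxicity model. Growth after 24hr at 30C, read as absorbance at 600 nm, indicates suppression of toxicity; compounds dosed at several concentrations.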
Abeta yeast res: qHTS for compounds that reverse cellular toxicity of Amyloid beta (A-beta) peptide in yeast: Primary Screen; Potency, µM (doses to about 46.1 µM), most hits filed as activators; 410,000 tested, 0.063% active; yeast expressing A-beta42, growth rescue, OD600, 48 h; response scale: 0% DMSO, 100% iron-clioquinol control; AID 1347071, 2019; further: nearly all actives have a fitted effect of over 55% in size
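Yeast A-beta toxicity model in growth medium with pinned compounds, 48 h at 30 C; growth read as absorbance at 600 nm. Normalized to FeCl3/clioquinol equimolar mix (positive) and DMSO (negative).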
TDP43 rescue: qHTS of TDP-43 Inhibitors | 410,000 tested, 1.8% active | Potency, µM (series often up to 46.1 µM), hits mostly activators | TDP-43 expressing yeast growth rescue, BacTiter-Glo, 24 h; further: nearly all actives have a fitted effect of over 50% in size
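Galactose-induced TDP-43 yeast, OD600=0.02, compound pinned; 24 hr, 30 deg C; BacTiter-Glo luminescence for growth. Inhibitors of TDP-43 toxicity read as activators.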
Mito fusion act: qHTS Assay for Small Molecule Inhibitors of Mitochondrial Division or Activators of Mitochondrial Fusion; AID 485298, 2010; 320,000 tested, 0.23% active; S. cerevisiae fusion-defective mutant growth rescue, CellTiterGlo 48 h; Potency, µM (titrated, usually from 46.1 µM), hits mostly activators; further: nearly all actives have a fitted effect of over 45% in size
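Temperature-sensitive fusion-defective S. cerevisiae (e.g. fzo1-1, mgm1-5) were grown with compound in YPEG medium (3% ethanol, 3% glycerol) for 48 hours at 37C. Growth rescue was measured as viability by CellTiterGlo luminescence after 10 minutes at ambient.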
Hits are given with their value; n = inactive; u = inconclusive; x = not tested or not shown; ! = not active in a repeat; [ ] = remark or other dose. This is a sample that favours compounds with a hit; in the whole collection about 2.4% have one here. The call rests on the fitted dose curve; in most records, active means well fitted curve in the direction sought with a large enough effect; inconclusive means small, poorly fitted or top-dose-only effect, or another doubt; inactive means no such curve, though single readings can be large; an effect the other way counts as inactive or inconclusive.

SMILES	aSyn yeast inh	AT treatment	FUS yeast rescue	Abeta yeast res	TDP43 rescue	Mito fusion act
CC(=O)c1cc(-c2ccccc2S(=O)(=O)NC(C)(C)C)c(=O)n2c1CCC2	x	x	n	x	x	x
O=C(Nc1ccc(C(O)(C(F)(F)F)C(F)(F)F)cc1)c1ccc(F)cc1F	x	x	n	x	x	x
COc1ccc(OC)c(/C=C/C(=O)c2ccc3c(c2)OCCO3)c1	n	n	n	n	11.2µM	n
C=CCNC(=S)N1CCC2CC1c1c(Cl)cccc12 (stereo not drawn)	n	x	n	u	n	x
Cc1cccc(-n2c(SCC(=O)Nc3ncc(Cl)cc3Cl)nc3ccccc32)c1	n	n	u	n	n	22µM
O=C(Nc1ccccc1)OCCCCOC(=O)Nc1ccccc1	n	x	n	n	n	x
COCc1cc(C)nc2sc(C(=O)OC)c(N)c12	n	n	n	n	13µM	n
O=C(c1cccc(S(=O)(=O)N2CCCCC2)c1)N1CCc2ccccc21	n	n	2.82µM	n	n	n
COc1ccc(C(=O)NNC(=S)NC(=O)c2ccc(OC)cc2)cc1	n	n	n	u	n	n
COc1ccc(CCNC(=O)NC(C(F)(F)F)C(F)(F)F)cc1OC	n	n	n	n	n	n
CC1(C(=O)NC2CCCCC2)Cc2ccccc2C(=O)N1Cc1ccc(Cl)cc1 (stereo not drawn)	x	x	n	n	n	x
O=C(O)c1cccc(-c2csc(C(O)c3ccc(F)c(F)c3)n2)c1 (stereo not drawn)	n	x	n	n	u	x
CC1CCCC(C)N1CCCNC(=O)c1nn(C)c2c1CSc1ccccc1-2 (stereo not drawn)	n	n	n	n	n	n
CC(C)(C)c1ccc(Cn2cnc(-c3ccc([N+](=O)[O-])cc3)c2)cc1	n	n	x	n	31.6µM	n
CC(CNC(=O)Cn1ccc2cc(S(=O)(=O)N3CCCCC3)ccc21)c1ccccc1 (stereo not drawn)	x	x	n	n	n	x
O=C(c1cc(-c2ccccc2Cl)on1)N1CCN(C(=O)c2ccco2)CC1	n	n	n	n	u	n
Nc1nnc(-c2cccc(Cl)c2Cl)c(N)n1	n	n	n	n	n	21µM!
Cc1cc(N2CCN(c3ccccc3)CC2)nc(-c2ccccc2O)n1	n	x	n	n	17.8µM	n
COc1ccc(/C=C2\C(=O)ON=C2c2ccccc2)cc1	n	n	n	n	u	n
O=C(Cn1nc(Cl)nc1Cl)c1ccc(F)cc1	n	n	n	n	n	n
COc1cccc(/C=C2\CC3(OC(=O)c4ccco4)CCCN2C3)c1 (stereo not drawn)	x	x	n	x	x	x
Cc1nc2ccc(NS(=O)(=O)c3c(F)cc(F)cc3Br)cc2s1	u	n	n	n	16µM	n
CCSc1nc2ccccc2n1C(=O)/C=C/c1ccc(OC)c(OC)c1	n	22.4µM	x	n	n	n
CCC(C)Sc1nnc(NC(=O)c2ccco2)s1 (stereo not drawn)	n	x	n	n	13µM	x
COc1ccc(SCc2cc(=O)c3cc(Cl)ccc3[nH]2)cc1	x	x	n	n	n	x
SMILES	aSyn yeast inh	AT treatment	FUS yeast rescue	Abeta yeast res	TDP43 rescue	Mito fusion act
Cc1cc(C)cc(Cn2c3ccc(NC(=S)NC4CCCCC4)cc3c(=O)n2C)c1	n	x	28.2µM	n	n	x
COc1ccccc1CNC(=O)COCc1cc(-c2ccc3c(c2)OCO3)on1	x	x	u	n	22.4µM	x
Cc1ccc(NCc2ccc([N+](=O)[O-])s2)cc1	n	n	n	n	11.2µM	n
CCOC(=O)CN1C(=O)S/C(=C/c2cc(C)n(C)c2C)C1=O	n	x	n	n	u	x
COc1ccc([N+](=O)[O-])cc1NC(=S)NC(C)=O	n	n	n	n	n	n
O=C(CSc1nc2ccccc2nc1N1CCCCC1)NCc1ccc(Cl)cc1Cl	x	x	n	x	x	x
Cn1cc(S(=O)(=O)c2ccccc2)c(=O)c2cc(F)c(N3CCN(c4ccccc4)CC3)cc21	x	x	n	n	n	x
COc1ccc(-c2nc(C)c(CCNC(=O)c3cccc(C)c3)s2)cc1OC	n	x	n	n	22.4µM	x
O=C(COC(=O)C1CCCCC1)Nc1ccccc1OC(F)F	n	n	n	n	13µM	n
Cc1cc(Nc2ccccc2)n(-c2nc3ccccc3[nH]2)n1	n	u	n	n	15.8µM	n
O=C(NC1CCCCC1)c1ccc(-c2cn[nH]c2)c2ccoc12	n	x	n	n	22µM	x
CCOc1ccc(CC(=O)Nc2ccc3nc(N4CCCCC4)cc(C)c3c2)cc1OCC	x	x	n	n	n	x
C=CCN1C(=O)[C@H](CC(=O)NCc2cccs2)[C@@]2(C(=O)OCC)CCCC=C12	x	x	n	x	x	x
CCn1c(SCc2ccc(F)cc2)nc2c(c1=O)SCC2	n	n	n	n	18µM	n
CCCCOc1ccc(C(=O)NCC2(c3ccccc3)CCOCC2)cc1	n	n	u	n	15.8µM	u
Cn1cccc1-c1cc(C(=O)N2CCc3c([nH]c4ccccc34)C2c2ccccn2)[nH]n1 (stereo not drawn)	n	n[11.5 µM]	18µM	u	n	n
Clc1ccc(-c2nc(CSc3ccccn3)cs2)cc1	n	x	n	n	n	x
COc1cc(CN2C(=O)C(CCc3ccccc3)ON=C2c2cnccn2)cc(OC)c1 (stereo not drawn)	n	x	n	n	35.5µM	x
COc1ccc(-c2nc3c4ccccc4ccn3c2Cc2cccc(Cl)c2)cc1OC	n	x	n	n	14.1µM	x
O=C(N/N=C/c1cccc2cccnc12)c1ccccc1O	22µM	n	n	u	n	n
COc1cccc(N2CCN(CC(=O)N(C)Cc3ccccc3Cl)CC2)c1	x	x	n	x	x	x
Cc1cc(Cl)ccc1NNC(=O)CCc1ccccc1	n	n	n	n	12.6µM	n
CCN(CC)c1ccc(NC(=O)c2cnn3c(C(F)F)cc(-c4ccccc4)nc23)cc1	x	x	n	n	n	x
Cc1ccc(C(=O)O/N=C(\c2ccccc2)c2cccnc2)cc1	n	n	n	n	18µM	n
COc1cccc(C(=O)Nc2cccc(-c3cn4ccsc4n3)c2)c1OC	x	x	n	n	12.6µM	x
CC1(C(=O)Nc2ccc3c(c2)OCCO3)CN(S(C)(=O)=O)CC(=O)N1CC(F)(F)F (stereo not drawn)	n	x	n	n	n	x
